# Results: PubChem BioAssay AID624255 (Broad Institute, 2012)
# About 4,600 (6%) of roughly 77,000 compounds were called active. Another 1% or so got no clear call; they are omitted.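 The calls were made as follows: active = mean inhibition above about 93%, with at least 55% of replicates each passing it (limit read from the data, passing the limit was not always enough); inconclusive = only one of those two conditions holds; inactive = neither condition holds.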 Many of the other results were omitted from the sample, so actives are more common in it than they were.
# Assay: T. cruzi intracellular proliferation inhibitors, primary screen, cell-based, beta-gal Tulahuen parasites, NIH3T3 host, luminescence (AID 624255)
# Conditions: T. cruzi beta-gal in NIH3T3, GalScreen luminescence, 90 h; at 8.34 µM; active compounds read high
row,SMILES,inhibition
1,C[C@H](CO)N1C[C@H](C)[C@H](CN(C)S(=O)(=O)c2ccc(F)cc2)Oc2ncc(-c3ccc(F)cc3)cc2C1=O,22.6% (inactive)
2,CC(=O)N1[C@H](CO)[C@H](c2ccc(-c3ccccc3)cc2)[C@H]1CNC(=O)C1CC1,-0.382% (inactive)
3,N#C[C@@H]1[C@@H](c2ccc(C#Cc3cccc(F)c3)cc2)[C@H](CO)N1C(=O)C1CCOCC1,83.9% (inactive)
4,C[C@@H]1CCCCO[C@@H](CN(C)S(C)(=O)=O)[C@@H](C)CN([C@@H](C)CO)C(=O)c2cc(NS(=O)(=O)c3ccc(Cl)cc3)ccc2O1,46.7% (inactive)
5,O=C(Nc1ccccc1F)N1CCCCN2[C@H](CO)[C@@H](c3ccc(-c4cccnc4)cc3)[C@H]2C1,104% (active)
6,CN1C[C@H](O)COC[C@H]2O[C@H](CC(=O)NC3CCC3)CC[C@@H]21,-61.9% (inactive)
7,N#C[C@@H]1[C@H](c2ccc(C#Cc3ccccc3F)cc2)[C@H](CO)N1C(=O)C1CCCCC1,83.3% (inactive)
8,Cc1ccc(S(=O)(=O)Nc2ccc3c(c2)C(=O)N([C@@H](C)CO)C[C@H](C)[C@@H](CN(C)C(=O)Nc2ccc(F)cc2)OCCCC[C@H](C)O3)cc1,92.5% (inactive)
9,COc1ccc(S(=O)(=O)Nc2ccc3c(c2)CC(=O)N([C@H](C)CO)C[C@H](C)[C@H](CN(C)Cc2ccc(C(F)(F)F)cc2)O3)cc1,75% (inactive)
10,CC(C)NC(=O)N1C[C@H]2[C@@H](c3ccccc31)[C@H](CO)N2C(=O)c1ccccc1F,-21.6% (inactive)
11,C[C@@H]1CCCCO[C@H](CN(C)C(=O)Nc2ccc(C(F)(F)F)cc2)[C@@H](C)CN([C@@H](C)CO)C(=O)c2cc(NC(=O)Nc3cccc4ccccc34)ccc2O1,87.4% (inactive)
12,CS(=O)(=O)N1[C@H](C#N)[C@H](c2ccc(C#CC3CC3)cc2)[C@H]1CO,93% (inactive)
13,Cc1noc(C)c1NC(=O)Nc1ccc2c(c1)C(=O)N([C@H](C)CO)C[C@H](C)[C@@H](CN(C)S(C)(=O)=O)OCCCC[C@H](C)O2,11.5% (inactive)
14,C[C@@H]1CN([C@H](C)CO)C(=O)c2cc(NC(=O)Nc3ccccc3)ccc2O[C@@H]1CN(C)Cc1ccc(Cl)c(Cl)c1,-114% (inactive)
15,O=C(C1CC1)N1CCCCN2[C@H](CO)[C@H](c3ccc(-c4cccc(F)c4)cc3)[C@H]2C1,95.6% (active)
16,C[C@@H]1CN([C@@H](C)CO)S(=O)(=O)c2ccc(C3=CCCCC3)cc2O[C@@H]1CN(C)Cc1cccc(C(=O)O)c1,24% (inactive)
17,CCCC#Cc1ccc([C@H]2[C@@H](CO)N(C(=O)C3CC3)[C@H]2C#N)cc1,74.3% (inactive)
18,CC(=O)N(C)C[C@@H]1Oc2cc(-c3cccnc3)ccc2S(=O)(=O)N([C@H](C)CO)C[C@H]1C,-140% (inactive)
19,COCC(=O)N1CCCCN2[C@H](CO)[C@H](c3ccc(C#Cc4ccc(OC)cc4)cc3)[C@H]2C1,72.8% (inactive)
20,C[C@@H]1CCCCO[C@@H](CN(C)C(=O)Nc2ccc(C(F)(F)F)cc2)[C@H](C)CN([C@H](C)CO)C(=O)c2cc(NC(=O)C3CCCCC3)ccc2O1,82.6% (inactive)
21,COc1ccc(S(=O)(=O)N2CCCCN3[C@H](C2)[C@H](c2ccc(C4=CCCC4)cc2)[C@@H]3CO)cc1,7.54% (inactive)

row,SMILES,inhibition
1,O=C(C1CCC1)N1C[C@H]2[C@@H](c3ccccc31)[C@@H](CO)N2C(=O)c1ccccc1F,5.17% (inactive)
2,COCC#Cc1ccc2c(c1)O[C@@H](CN(C)C(C)=O)[C@H](C)CN([C@H](C)CO)S2(=O)=O,-30.8% (inactive)
3,O=C(Nc1cccc(F)c1)N1CCCCN2[C@H](CO)[C@H](c3ccc(C#CC4CC4)cc3)[C@@H]2C1,122% (active)
4,CN(C)C(=O)c1ccc(-c2ccc([C@@H]3[C@@H](CO)N4CCCCN(CC5CC5)C[C@H]34)cc2)cc1,11.3% (inactive)
5,C[C@@H]1CCCCO[C@H](CN(C)C(=O)NC2CCCCC2)[C@H](C)CN([C@H](C)CO)C(=O)c2cc(NC(=O)Nc3ccc(F)cc3)ccc2O1,110% (active)
6,O=C(Cc1ccncc1)Nc1ccc2c(c1)[C@@H]1C[C@H](CC(=O)N3CCCCC3)O[C@H](CO)[C@@H]1O2,14.2% (inactive)
7,CCNC(=O)Nc1ccc2c(c1)C(=O)N(C)[C@H]1CC[C@H](CC(=O)NCC3CCCCC3)O[C@@H]1CO2,25.8% (inactive)
8,CCCC#Cc1ccc([C@H]2[C@@H](CO)N3CCCCN(S(=O)(=O)Cc4ccccc4)C[C@H]23)cc1,54.7% (inactive)
9,CCCNC(=O)C[C@H]1CC[C@@H]2[C@H](COC[C@H](O)CN2S(=O)(=O)c2ccccc2F)O1,11.7% (inactive)
10,C[C@@H]1CN([C@@H](C)CO)C(=O)c2cc(NC(=O)Nc3ccc4c(c3)OCO4)ccc2O[C@@H](C)CCCCO[C@@H]1CN(C)Cc1ccccc1,41.8% (inactive)
11,C[C@H](CO)N1C[C@H](C)[C@@H](CN(C)C(=O)Nc2ccnc(N3CCOCC3)c2)OCc2ccccc2-c2ccccc2C1=O,113% (active)
12,CC(C)NC(=O)N1CCCCN2[C@@H](CO)[C@@H](c3ccc(C#Cc4ccccc4)cc3)[C@@H]2C1,80.4% (inactive)
13,CN1C(=O)c2cc(NC(=O)c3cnccn3)ccc2OC[C@@H]2O[C@H](CC(=O)N[C@@H]3CCN(Cc4ccccc4)C3)CC[C@@H]21,105% (active)
14,COc1ccc(CN(C)C[C@@H]2OCCCC[C@H](C)Oc3ccc(NC(=O)c4ccccc4)cc3C(=O)N([C@H](C)CO)C[C@H]2C)cc1,76.8% (inactive)
15,C[C@@H]1CCCCO[C@@H](CN(C)C(=O)Nc2cccc3ccccc23)[C@@H](C)CN([C@H](C)CO)C(=O)c2cc(NS(C)(=O)=O)ccc2O1,-3.68% (inactive)
16,CCCN1C[C@@H](C)[C@@H](OC)CN(C)C(=O)c2ccc(NC(=O)Nc3cccc(F)c3)cc2OC[C@@H]1C,9.75% (inactive)
17,CC(=O)N1CCCCN2[C@H](CO)[C@H](c3ccc(-c4ccccc4)cc3)[C@@H]2C1,72.8% (inactive)
18,COc1ccccc1C#Cc1ccc([C@@H]2[C@@H](CO)N3CCCCN(S(C)(=O)=O)C[C@@H]23)cc1,77.3% (inactive)
19,C[C@@H]1CN([C@H](C)CO)C(=O)c2cc(NS(=O)(=O)c3cccs3)ccc2O[C@@H](C)CCCCO[C@@H]1CN(C)S(=O)(=O)c1ccc(Cl)cc1,109% (active)
20,COc1ccccc1NC(=O)N1CCCCN2[C@H](C1)[C@H](c1ccc(-c3ccccc3)cc1)[C@@H]2CO,119% (active)
21,O=C(C[C@@H]1CC[C@@H]2[C@H](COC[C@H](O)CN2C(=O)Cc2ccccc2)O1)NC1CCC1,27.2% (inactive)

row,SMILES,inhibition
1,C[C@@H]1CN([C@H](C)CO)C(=O)c2cc(NC(=O)Nc3ccc4c(c3)OCO4)ccc2O[C@H]1CN(C)Cc1ccc(-c2ccccc2)cc1,70.1% (inactive)
2,O=C(C[C@H]1CC[C@@H]2[C@H](COC[C@@H](O)CN2C(=O)Nc2cccc(F)c2)O1)NCc1ccccc1F,-36.9% (inactive)
3,CC(=O)N(C)C[C@H]1Oc2cc(C#CCN(C)C)ccc2S(=O)(=O)N([C@@H](C)CO)C[C@@H]1C,106% (active)
4,CC(C)NC(=O)Nc1ccc2c(c1)CC(=O)N([C@@H](C)CO)C[C@@H](C)[C@H](CN(C)CC1CC1)O2,14.2% (inactive)
5,COc1ccccc1C#Cc1cnc2c(c1)C(=O)N([C@@H](C)CO)C[C@@H](C)[C@H](CN(C)C(=O)CN(C)C)O2,36.2% (inactive)
6,CCc1cnc(N2[C@H](C#N)[C@H](c3ccc(C4=CCCC4)cc3)[C@@H]2CO)s1,101% (active)
7,O=S(=O)(c1ccc(F)cc1)N1CCCCN2[C@H](CO)[C@@H](c3ccc(C#CC4CCCC4)cc3)[C@H]2C1,88.5% (inactive)
8,Cc1ccc(S(=O)(=O)N[C@H]2CC[C@@H](CC(=O)NCCCN(C)C)O[C@H]2CO)cc1,-52% (inactive)
9,C[C@@H]1CN([C@H](C)CO)C(=O)c2cc(NC(=O)Nc3ccc(C(F)(F)F)cc3)ccc2O[C@@H](C)CCCCO[C@@H]1CN(C)Cc1ccc(C(F)(F)F)cc1,86.3% (inactive)
10,C[C@@H]1CN([C@@H](C)CO)C(=O)c2cc(C#CCN(C)C)cnc2O[C@H]1CN(C)S(=O)(=O)c1cn(C)cn1,-8.13% (inactive)
11,COc1cccc(S(=O)(=O)N[C@H]2CC[C@@H](CCN)O[C@H]2CO)c1,59% (inactive)
12,CCNC(=O)C[C@@H]1CC[C@H]2[C@@H](COc3ccc(NC(=O)NC(C)C)cc3C(=O)N2C)O1,39.8% (inactive)
13,C[C@H](CO)N1C[C@H](C)[C@H](CN(C)C(=O)Nc2ccc(F)cc2)Oc2ncc(-c3cc4ccccc4o3)cc2C1=O,119% (active)
14,C[C@H](NC(=O)C[C@H]1CC[C@H]2[C@@H](COC[C@H](O)CN2C(=O)Nc2cc(Cl)cc(Cl)c2)O1)c1ccccc1,20.2% (inactive)
15,COc1ccc(NC(=O)N(C)C[C@H]2OCCCC[C@H](C)Oc3ccc(NC(=O)Nc4ccc(C(F)(F)F)cc4)cc3C(=O)N([C@@H](C)CO)C[C@@H]2C)cc1,110% (active)
16,COCC(=O)N1CCCCN2[C@H](CO)[C@H](c3ccc(-c4ccc(OC)cc4)cc3)[C@H]2C1,46.5% (inactive)
17,COCC(=O)N1[C@H](CNC(=O)c2ccccn2)[C@H](c2ccccc2)[C@@H]1CO,26.4% (inactive)
18,Cn1cnc(S(=O)(=O)N2C[C@@H](O)COC[C@H]3O[C@H](CC(=O)N4CCN(c5ccccc5)CC4)CC[C@@H]32)c1,-64.3% (inactive)
19,COCC(=O)N1C[C@H]2[C@@H](c3ccccc31)[C@@H](CO)N2Cc1ccccc1,-14.2% (inactive)
20,O=C(Nc1ccc(C(F)(F)F)cc1)N[C@@H]1CC[C@@H](CCNC(=O)c2ccccc2F)O[C@H]1CO,57.5% (inactive)
